About 7,900 targets were measured; listed, in parts, are those with a hit and a random draw of the rest. About 0.6% of all pairs of compound and target were hits.
Experiments:
Test in all cases: log2 fold change, soluble protein after heating vs DMSO (PISA); higher = thermal stabilisation; K562 cells, 10 uM, 30 min; active = over 0.2 and 3.5 SD of the protein, either way, in both replicates (recomputed)
[1] = compound: NC(=O)Nc1cc(-c2cccc(F)c2)sc1C(=O)N[C@H]1CCCNC1
Method in brief: (§1)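 Values are thermal stability changes relative to control samples and are taken from duplicates. They are stated as log2 fold changes. Before quantification by TMTpro 16plex LC-MS/MS with equalised channel sums, K562 cells at 2×10^6 cells/mL were treated with 10 μM compound for 30 min, heated in aliquots for 3 min across 48°C-58°C, pooled, extracted in PBS with 0.5% NP-40 at 4°C, and centrifuged at 21,000xg for 90 min to give the soluble supernatant.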

[2] = compound: NC(=O)c1cnc(N[C@@H]2CCCC[C@@H]2N)nc1Nc1cccc(-n2nccn2)c1
Method in brief: as §1

[3] = compound: NC1(c2ccc(-c3nc4ccn5c(=O)[nH]nc5c4cc3-c3ccccc3)cc2)CCC1
Method in brief: as §1

[4] = compound: NCC(=O)Nc1ccc(-n2nc(C(F)(F)F)cc2-c2ccc3c(ccc4ccccc43)c2)cc1
Method in brief: as §1

[5] = compound: Nc1ccccc1NC(=O)c1ccc(CNC(=O)OCc2cccnc2)cc1 [entinostat]
Method in brief: as §1

[6] = compound: O=C(CCCCCCC(=O)Nc1ccccc1)NO [vorinostat]
Method in brief: as §1

[7] = compound: O=C(CCCCCCNC(=O)c1cnc(N(c2ccccc2)c2ccccc2Cl)nc1)NO [citarinostat]
Method in brief: as §1

[8] = compound: O=C(O)c1ccc2c(c1)nc(Nc1cccc(Cl)c1)c1ccncc12 [silmitasertib]
Method in brief: as §1

[9] = compound: O=C1NC(=O)C(c2cnc3ccccn23)=C1c1cn2c3c(cc(F)cc13)CN(C(=O)N1CCCCC1)CC2
Method in brief: as §1

[10] = compound: c1cc(OCCN2CCCCC2)cc(-c2n[nH]c3ccc(-c4nnc[nH]4)cc23)c1
Method in brief: as §1

Measured: log2 fold change

CPT2 (UniProt P23786)
inactive: [1] -0.045 | [2] -0.264 | [3] 0.193 | [4] -0.052 | [5] 0.174 | [6] -0.097 | [7] -0.109 | [8] -0.08 | [9] 0.014 | [10] 0.157

CEPT1 (UniProt Q9Y6K0)
Sequence of UniProt Q9Y6K0 (Q9Y6K0 whole entry, looked up): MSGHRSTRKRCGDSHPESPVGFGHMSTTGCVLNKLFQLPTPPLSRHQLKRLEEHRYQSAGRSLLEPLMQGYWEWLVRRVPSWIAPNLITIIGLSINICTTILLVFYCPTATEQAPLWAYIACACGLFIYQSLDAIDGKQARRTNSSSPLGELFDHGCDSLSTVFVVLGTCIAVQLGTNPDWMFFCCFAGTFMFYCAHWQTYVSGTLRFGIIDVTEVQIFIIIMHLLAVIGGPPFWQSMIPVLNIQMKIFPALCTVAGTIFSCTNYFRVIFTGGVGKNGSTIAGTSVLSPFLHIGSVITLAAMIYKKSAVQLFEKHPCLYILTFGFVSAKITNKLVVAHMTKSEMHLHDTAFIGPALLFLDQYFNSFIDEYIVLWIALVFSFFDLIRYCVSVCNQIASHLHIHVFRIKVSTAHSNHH
inactive: [1] -0.065 | [2] -0.101 | [3] -0.215 | [4] -0.156 | [5] 0.065 | [6] -0.078 | [7] -0.023 | [8] -0.014 | [9] -0.054 | [10] -0.085

CCAR2 isoform 2 (UniProt Q8N163)
inactive: [1] -0.056 | [2] -0.106 | [3] -0.013 | [4] -0.088 | [5] 0.089 | [6] 0.168 | [7] 0.033 | [8] -0.039 | [9] -0.151 | [10] 0.033

COPS3 isoform 2 (UniProt Q9UNS2)
Sequence of UniProt Q9UNS2 (Q9UNS2 whole entry, looked up): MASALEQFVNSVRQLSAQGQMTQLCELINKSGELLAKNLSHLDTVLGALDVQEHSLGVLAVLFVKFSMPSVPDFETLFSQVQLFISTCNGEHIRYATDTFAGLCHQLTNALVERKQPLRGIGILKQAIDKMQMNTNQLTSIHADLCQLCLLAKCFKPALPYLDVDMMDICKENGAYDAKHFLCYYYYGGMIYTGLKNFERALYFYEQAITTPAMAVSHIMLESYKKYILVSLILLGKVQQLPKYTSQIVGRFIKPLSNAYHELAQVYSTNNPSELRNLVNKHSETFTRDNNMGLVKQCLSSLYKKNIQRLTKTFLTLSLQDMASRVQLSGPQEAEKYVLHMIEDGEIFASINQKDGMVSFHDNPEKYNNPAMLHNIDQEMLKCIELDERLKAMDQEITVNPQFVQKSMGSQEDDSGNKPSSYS
inactive: [1] -0.129 | [2] -0.364 | [3] -0.005 | [4] -0.272 | [5] -0.007 | [6] -0.169 | [7] -0.14 | [8] 0 | [9] -0.597 | [10] 0.011

CD55 isoform 7 (UniProt P08174)
Sequence of UniProt P08174 (P08174 whole entry, looked up): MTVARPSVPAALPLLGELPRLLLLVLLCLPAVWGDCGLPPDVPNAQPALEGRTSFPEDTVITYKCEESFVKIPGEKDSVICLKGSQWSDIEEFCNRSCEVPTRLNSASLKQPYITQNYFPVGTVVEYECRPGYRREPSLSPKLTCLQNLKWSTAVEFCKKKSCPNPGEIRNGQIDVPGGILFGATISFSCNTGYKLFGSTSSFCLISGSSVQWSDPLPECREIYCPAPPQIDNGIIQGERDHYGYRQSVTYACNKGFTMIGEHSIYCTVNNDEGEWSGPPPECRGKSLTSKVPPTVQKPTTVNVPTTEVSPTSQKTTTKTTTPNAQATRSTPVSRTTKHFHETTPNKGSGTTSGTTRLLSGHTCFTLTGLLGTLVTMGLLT
inactive: [1] -0.048 | [2] 0.028 | [3] 0.128 | [4] 0.108 | [5] 0.018 | [6] -0.044 | [7] 0.009 | [8] -0.006 | [9] -0.043 | [10] -0.047

CNTN4 (UniProt Q8IWV2)
inactive: [1] 0.016 | [2] -0.056 | [3] 0.614 | [4] -0.085 | [5] -0.106 | [6] 0.017 | [7] 0.141 | [8] -0.197 | [9] -0.18 | [10] 0.088

C4A (UniProt P0C0L4)
Sequence of UniProt P0C0L4 (P0C0L4 whole entry, looked up): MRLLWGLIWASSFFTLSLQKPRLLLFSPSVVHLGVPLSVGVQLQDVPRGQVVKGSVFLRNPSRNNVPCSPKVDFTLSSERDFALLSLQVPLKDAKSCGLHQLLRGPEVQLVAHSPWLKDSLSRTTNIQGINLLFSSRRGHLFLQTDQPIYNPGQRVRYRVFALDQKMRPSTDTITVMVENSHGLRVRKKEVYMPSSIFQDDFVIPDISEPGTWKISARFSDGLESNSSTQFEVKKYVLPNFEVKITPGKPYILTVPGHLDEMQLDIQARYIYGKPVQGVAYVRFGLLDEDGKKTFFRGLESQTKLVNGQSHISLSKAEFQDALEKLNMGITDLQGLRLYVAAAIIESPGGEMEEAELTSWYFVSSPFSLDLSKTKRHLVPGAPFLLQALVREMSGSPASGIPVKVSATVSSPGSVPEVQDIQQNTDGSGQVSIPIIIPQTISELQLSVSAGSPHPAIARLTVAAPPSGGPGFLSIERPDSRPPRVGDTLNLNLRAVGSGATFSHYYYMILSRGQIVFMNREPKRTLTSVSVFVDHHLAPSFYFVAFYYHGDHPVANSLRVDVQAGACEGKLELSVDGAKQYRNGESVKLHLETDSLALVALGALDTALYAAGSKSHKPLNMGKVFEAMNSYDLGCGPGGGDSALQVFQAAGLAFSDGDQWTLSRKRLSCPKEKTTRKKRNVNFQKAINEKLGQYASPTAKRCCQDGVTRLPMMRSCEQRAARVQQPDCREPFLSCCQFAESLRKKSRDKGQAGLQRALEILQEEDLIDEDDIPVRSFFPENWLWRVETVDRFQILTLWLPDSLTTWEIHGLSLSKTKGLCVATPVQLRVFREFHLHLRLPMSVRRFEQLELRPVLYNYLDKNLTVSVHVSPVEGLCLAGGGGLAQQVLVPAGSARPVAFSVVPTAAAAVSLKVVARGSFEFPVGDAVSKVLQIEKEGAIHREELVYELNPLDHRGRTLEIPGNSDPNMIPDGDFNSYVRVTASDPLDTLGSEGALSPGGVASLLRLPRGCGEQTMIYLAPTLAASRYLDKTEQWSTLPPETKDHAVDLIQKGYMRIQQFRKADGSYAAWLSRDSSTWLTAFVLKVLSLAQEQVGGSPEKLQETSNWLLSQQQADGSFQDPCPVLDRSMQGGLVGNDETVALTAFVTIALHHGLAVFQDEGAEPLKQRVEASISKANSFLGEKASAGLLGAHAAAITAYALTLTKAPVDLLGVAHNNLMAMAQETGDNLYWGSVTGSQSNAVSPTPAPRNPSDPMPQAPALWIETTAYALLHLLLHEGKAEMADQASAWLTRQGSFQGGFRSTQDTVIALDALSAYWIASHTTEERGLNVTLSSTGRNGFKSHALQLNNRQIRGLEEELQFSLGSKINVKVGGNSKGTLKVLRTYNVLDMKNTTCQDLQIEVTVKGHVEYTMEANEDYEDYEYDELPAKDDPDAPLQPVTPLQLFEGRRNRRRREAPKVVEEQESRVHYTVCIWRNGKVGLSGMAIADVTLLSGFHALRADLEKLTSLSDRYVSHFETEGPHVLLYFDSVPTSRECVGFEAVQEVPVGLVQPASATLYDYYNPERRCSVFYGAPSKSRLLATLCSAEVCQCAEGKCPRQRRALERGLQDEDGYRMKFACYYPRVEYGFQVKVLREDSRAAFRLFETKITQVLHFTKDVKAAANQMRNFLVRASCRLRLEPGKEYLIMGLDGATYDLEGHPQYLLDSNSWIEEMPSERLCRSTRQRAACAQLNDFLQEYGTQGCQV
inactive: [1] -0.024 | [2] -0.016 | [3] -0.129 | [4] 0 | [5] 0.021 | [6] 0.265 | [7] -0.071 | [8] 0.059 | [9] 0.038 | [10] 0.146

CDK11B (UniProt P21127)
Sequence of UniProt P21127 (P21127 whole entry, looked up): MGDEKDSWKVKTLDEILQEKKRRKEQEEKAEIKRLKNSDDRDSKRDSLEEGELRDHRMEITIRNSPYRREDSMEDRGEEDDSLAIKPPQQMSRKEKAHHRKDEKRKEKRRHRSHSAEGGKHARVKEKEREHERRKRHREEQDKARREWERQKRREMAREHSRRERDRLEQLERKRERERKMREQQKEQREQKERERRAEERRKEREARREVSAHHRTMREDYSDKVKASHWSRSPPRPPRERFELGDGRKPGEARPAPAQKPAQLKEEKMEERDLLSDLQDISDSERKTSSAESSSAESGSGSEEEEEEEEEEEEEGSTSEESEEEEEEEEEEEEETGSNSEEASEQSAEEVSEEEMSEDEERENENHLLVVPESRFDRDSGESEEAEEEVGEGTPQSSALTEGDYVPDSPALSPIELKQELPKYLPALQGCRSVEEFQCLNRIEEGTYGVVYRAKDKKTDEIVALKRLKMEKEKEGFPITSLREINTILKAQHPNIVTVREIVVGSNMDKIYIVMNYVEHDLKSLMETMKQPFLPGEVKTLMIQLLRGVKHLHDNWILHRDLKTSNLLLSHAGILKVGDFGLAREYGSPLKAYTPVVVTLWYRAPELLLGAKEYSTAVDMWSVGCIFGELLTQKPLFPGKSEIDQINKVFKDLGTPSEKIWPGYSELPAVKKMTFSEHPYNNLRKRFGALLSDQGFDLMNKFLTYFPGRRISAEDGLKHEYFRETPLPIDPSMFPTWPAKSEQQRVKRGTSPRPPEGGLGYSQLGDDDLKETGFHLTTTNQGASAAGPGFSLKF
inactive: [1] -0.114 | [2] -0.012 | [3] 0.031 | [4] 0.006 | [5] -0.111 | [6] 0.064 | [7] -0.047 | [8] -0.061 | [9] 0.072 | [10] -0.301

CS (UniProt O75390)
inactive: [1] -0.024 | [2] -0.087 | [3] -0.187 | [4] 0.007 | [5] 0.001 | [6] 0.064 | [7] 0.012 | [8] -0.039 | [9] 0.003 | [10] -0.068

COQ7 (UniProt Q99807)
Sequence of UniProt Q99807 (Q99807 whole entry, looked up): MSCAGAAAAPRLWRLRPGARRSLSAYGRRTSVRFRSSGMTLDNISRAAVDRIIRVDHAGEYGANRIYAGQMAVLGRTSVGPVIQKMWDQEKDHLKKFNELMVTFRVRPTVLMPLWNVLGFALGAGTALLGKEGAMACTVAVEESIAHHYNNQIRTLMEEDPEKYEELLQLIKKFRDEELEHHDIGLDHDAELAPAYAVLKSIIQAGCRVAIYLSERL
inactive: [1] -0.12 | [2] -0.009 | [3] -0.076 | [4] -0.007 | [5] 0 | [6] -0.032 | [7] 0.083 | [8] 0.008 | [9] -0.002 | [10] 0.015

COX6B1 (UniProt P14854)
Sequence of UniProt P14854 (P14854 whole entry, looked up): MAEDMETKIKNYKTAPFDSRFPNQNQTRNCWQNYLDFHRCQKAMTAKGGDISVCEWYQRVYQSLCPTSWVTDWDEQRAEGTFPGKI
inactive: [1] -0.039 | [2] -0.019 | [3] -0.146 | [4] 0.007 | [5] 0.085 | [6] -0.06 | [7] -0.007 | [8] -0.009 | [9] -0.126 | [10] -0.017

CLPP (UniProt Q16740)
Sequence of UniProt Q16740 (Q16740 whole entry, looked up): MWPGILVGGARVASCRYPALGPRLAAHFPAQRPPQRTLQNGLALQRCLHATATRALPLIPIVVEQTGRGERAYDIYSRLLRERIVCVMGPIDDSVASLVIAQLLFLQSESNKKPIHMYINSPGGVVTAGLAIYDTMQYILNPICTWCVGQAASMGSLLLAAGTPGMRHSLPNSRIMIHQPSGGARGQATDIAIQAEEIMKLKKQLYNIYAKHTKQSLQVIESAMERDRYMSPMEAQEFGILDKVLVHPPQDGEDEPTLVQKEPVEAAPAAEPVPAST
inactive: [1] 0.044 | [2] -0.027 | [3] 0.027 | [4] -0.008 | [5] 0.029 | [6] -0.05 | [7] 0.027 | [8] 0.007 | [9] 0.096 | [10] -0.031

CDC42BPA isoform 6 (UniProt Q5VT25)
inactive: [1] -0.325 | [2] -0.334 | [3] -0.06 | [4] -0.003 | [5] 0.012 | [6] 0.051 | [7] 0.115 | [8] 0.11 | [9] -0.041 | [10] -0.203

CPSF7 isoform 3 (UniProt Q8N684)
Sequence of UniProt Q8N684 (Q8N684 whole entry, looked up): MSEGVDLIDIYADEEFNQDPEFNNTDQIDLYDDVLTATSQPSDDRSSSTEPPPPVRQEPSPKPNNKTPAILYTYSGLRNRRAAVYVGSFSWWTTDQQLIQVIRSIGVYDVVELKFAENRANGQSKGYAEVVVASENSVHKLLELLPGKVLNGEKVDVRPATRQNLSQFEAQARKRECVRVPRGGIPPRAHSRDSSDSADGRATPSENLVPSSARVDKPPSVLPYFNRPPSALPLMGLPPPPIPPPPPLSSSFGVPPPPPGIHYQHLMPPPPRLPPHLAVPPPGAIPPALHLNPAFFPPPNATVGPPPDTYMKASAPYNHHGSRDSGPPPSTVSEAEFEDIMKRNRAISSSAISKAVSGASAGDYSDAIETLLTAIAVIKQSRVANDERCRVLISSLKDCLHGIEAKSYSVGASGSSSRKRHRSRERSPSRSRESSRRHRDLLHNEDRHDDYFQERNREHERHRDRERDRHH
inactive: [1] -0.063 | [2] 0.025 | [3] 0.027 | [4] 0.013 | [5] -0.023 | [6] 0.01 | [7] 0.001 | [8] -0.069 | [9] 0.054 | [10] -0.035

COA6 isoform 2 (UniProt Q5JTJ3)
Sequence of UniProt Q5JTJ3 (Q5JTJ3 whole entry, looked up): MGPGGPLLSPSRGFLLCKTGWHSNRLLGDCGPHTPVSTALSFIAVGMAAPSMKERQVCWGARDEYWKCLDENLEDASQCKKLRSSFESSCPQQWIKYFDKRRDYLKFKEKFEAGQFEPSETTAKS
inactive: [1] 0.034 | [2] 0.106 | [3] -0.009 | [4] -0.018 | [5] -0.003 | [6] -0.024 | [7] 0.053 | [8] 0.01 | [9] 0.011 | [10] -0.041
